# An excerpt weighted towards active compounds, which were near 1.4% of everything screened.
# Rango dissoc inh: inhibition of RanGTP-driven Rango-importin beta dissociation; AID 540253; 0.071% of 340,000 active; Biochemical FRET Rango-importin beta, RanGTP-induced dissociation; Potency, µM (titrated, usually from 46.1 µM), without a hit: top-dose activity change, negative = inhibition; further: potency means the concentration at half of the fitted maximal effect; % of control where 0% means no effect; nearly all actives have a fitted effect of over 45% in size
#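 Rango (0.1 uM)–importin beta (0.25 uM) complex; RanGTP-RCC1 trigger; 45 min RT; CFP/YFP FRET read.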
# Rango-impB inh: prevents formation of the Rango-importin beta complex; 0.031% of 340,000 active; Rango CFP/YFP FRET sensor + importin beta, 45 min; Potency, µM (doses to about 92.2 µM), for the others: top-dose inhibition of complex formation;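 further: potency means the concentration at half of the fitted maximal effect; 0% = DMSO wells and 100% = buffer wells lacking importin beta; nearly all actives have a fitted effect of over 15% in size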
# Target sequence (Q14974 whole entry, looked up): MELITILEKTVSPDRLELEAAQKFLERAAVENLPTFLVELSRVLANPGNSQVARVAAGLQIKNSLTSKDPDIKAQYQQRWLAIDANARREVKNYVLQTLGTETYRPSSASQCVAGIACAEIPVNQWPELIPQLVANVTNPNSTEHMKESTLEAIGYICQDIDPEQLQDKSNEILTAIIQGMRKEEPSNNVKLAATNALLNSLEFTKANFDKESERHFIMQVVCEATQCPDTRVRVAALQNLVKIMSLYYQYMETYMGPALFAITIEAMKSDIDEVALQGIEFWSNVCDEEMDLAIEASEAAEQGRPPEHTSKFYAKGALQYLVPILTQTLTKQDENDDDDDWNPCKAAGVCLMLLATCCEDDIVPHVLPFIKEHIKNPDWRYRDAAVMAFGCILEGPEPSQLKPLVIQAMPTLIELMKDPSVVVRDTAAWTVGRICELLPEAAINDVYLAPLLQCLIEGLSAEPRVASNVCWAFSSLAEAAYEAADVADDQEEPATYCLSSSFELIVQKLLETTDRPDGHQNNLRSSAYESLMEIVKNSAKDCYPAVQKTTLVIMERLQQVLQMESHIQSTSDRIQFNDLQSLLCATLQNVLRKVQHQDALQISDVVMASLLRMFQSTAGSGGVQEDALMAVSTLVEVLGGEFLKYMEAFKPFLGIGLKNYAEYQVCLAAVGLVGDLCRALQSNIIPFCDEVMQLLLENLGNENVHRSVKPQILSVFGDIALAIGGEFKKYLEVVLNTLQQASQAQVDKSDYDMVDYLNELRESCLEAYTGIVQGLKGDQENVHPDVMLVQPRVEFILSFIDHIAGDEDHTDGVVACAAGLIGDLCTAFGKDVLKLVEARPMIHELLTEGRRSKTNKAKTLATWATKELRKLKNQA
#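 FRET biosensor (snurportin 1 IBB flanked by EYFP and cerulean), 50 nM, with compound 5 min, then 0.125 microM importin beta in PBS, 1 mM DTT, 0.02% Tween-20, 0.1% BSA. CFP/YFP ratio read after 45 min at room temperature; pre-read flags interference.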
# hERG WT inh: blocks the wildtype human KCNH2 potassium channel; Q12809; U2OS, BacMam KCNH2, thallium flux FluxOr; active compounds read low; activity change, % at 1.84 µM; 0.37% of 340,000 active;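 active means maximum activity change below -70%; inconclusive means maximum activity change between -70% and -50%; inactive means maximum activity change above -50%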; further: on the % scale 0 is the no-effect control and ±100 the full control effect
#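 U2OS cells were transduced with wild-type KCNH2 virus (2.03 x 10^8 / mL) for 4 h at room temperature, then cultured overnight at 37 C. Thallium flux was read with FluxOr dye. Rate constants were normalized to DMSO controls.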
# KCNH2 3.1 inh: blocks the human KCNH2 3.1 channel isoform; U2OS KCNH2 3.1, thallium flux FluxOr; active compounds read low; activity change, % (tested at about 1.8 µM); 0.95% of 340,000 active;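 active means maximum activity change below -70%; inconclusive means maximum activity change from -70% to -50%; inactive means maximum activity change above -50%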;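 further: thallium influx rate constant from kinetic fluorescence after stimulation buffer; on the % scale 0 is the no-effect control and ±100 the full control effect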
#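 Channel expression came from 3.1 mutant virus (1.77 x 10^8 /mL) applied to suspended U2OS cells for 4 h. Flux was tracked with FluxOr dye plus Red40 quencher, and kinetic rate constants normalized to controls.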
# Mm-Cpn inhibitor: inhibitors of Methanococcus maripaludis chaperonin TRiC (MmCpn); purified Mm-Cpn ATPase, ADP Transcreener TR-FRET; Potency, µM (series often up to 76.9 µM), for inactives: top-dose activity, negative = inhibition, usual class: inhibitors; 0.031% of 330,000 active; AID 504842; active means well fitted inhibition curve with a large enough effect; inconclusive means small, poorly fitted or top-dose-only effect; further: potency means the concentration at half of the fitted maximal effect; on the % scale 0 is the no-effect control and ±100 the full control effect; nearly all actives have a fitted effect of over 80% in size
#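 Purified archaeal Mm-CPN (25nM final) preincubated 10 min at 37degC with compound, then 10uM ATP for 30 min at 37degC; ADP measured by HTRF Transcreener TR-FRET; buffer 30 mM TRIS pH 7.4, 100mM KCl, 5mM MgCl2, 1mM DTT.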
# CCT chaperon mod: modulators of cytosolic chaperonin (CCT/TRiC) activity. purified chaperonin ATPase assay, HTRF ADP detection, 30 min. activity change, % (test concentration not listed), hits read low. 0.3% of 360,000 active. AID 651819; in the data active means activity change below about -30%; further: on the % scale 0 is the no-effect control and ±100 the full control effect
#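 TRiC (40 or 20 nM final, by batch activity) in 30 mM Tris pH 7.4, 100 mM KCl, 5 mM MgCl2, 1 mM DTT was treated with compound at 76 uM single dose, then 10 uM ATP, 30 min at 37 °C. ADP was read by HTRF Transcreener.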
# * hit, by the source's call; u = inconclusive; x = no result shown. Unless noted, the call rests on the fitted dose curve.
SMILES,Rango dissoc inh,Rango-impB inh,hERG WT inh,KCNH2 3.1 inh,Mm-Cpn inhibitor,CCT chaperon mod
Cc1sc2ncnc(N)c2c1C,-23.3%,0.9%,-32.6,-0.9,0.4%,-55.3*
Cc1cc(N2C3CCC2CC(O)(c2ccc(F)cc2)C3)nc(-c2ccccc2)n1 (centres undefined),28.9%,3.4%,10.7,-71.8*,0.6%,-2.1
Cc1ccc(N(C(=O)CNC(=O)c2ccco2)C(C(=O)NC2CCCC2)c2cccnc2)cc1F (centres undefined),3.8%,-4.5%,-0.5,-5.5,-1.4%,0.9
O=C(CNC(=O)COc1ccccc1)NCc1cccnc1,-4.4%,-3.3%,-1.8,-8.6,1.0%,-41.4*
O=C(NCc1nnc(SCc2ccccc2)n1-c1ccc(F)cc1)C12CC3CC(CC(C3)C1)C2,-3.4%,-1.2%,5.6,5.8,-0.2%,-67.8*
CCN1CCN(c2ccc(S(=O)(=O)N3CCCCC3)cc2NC(=O)COc2ccc(F)cc2Cl)CC1,-11.6%,-3.4%,-1.1,-79.9*,-1.4%,0.8
COc1ccc(S(=O)(=O)N(C)CC(=O)N2CCCC2)cc1OC,0.7%,-0.1%,3.1,13.7,1.7%,-0.9
NS(=O)(=O)c1ccc(CCNCc2ccccc2OCc2ccc(F)cc2)cc1,8.9%,-2.2%,-32.9,-75.8*,2.1%,-1.7
O=C(Nc1ccccc1N1CCN(C(=O)c2ccccc2)CC1)c1ccccc1Cl,-12.6%,-0.6%,-1.3,-1.4,1.3%,-0.5
O=P1(O)C=C(c2ccccc2)OC(c2ccccc2)=C1,-11.1%,0.3%,-13.9,1.4,0.2%,-0.4
CN(C)C1=NC[C@H](Cc2ccccc2)N1CCCC1CCCC1,-13.5%,1.2%,-32.0,-101.8*,-2.1%,0.8
O=C(CSc1ccc2nnc(-c3ccncc3)n2n1)N1CCc2ccccc21,x,x,x,x,-2.4%,x
COc1cc2c(-c3cc(F)cc(F)c3)c(-c3ccsc3)oc(=O)c2cc1OC,1.7%,2.3%,-3.4,-106.1*,-1.3%,0.5
COc1ccc(C(CNC(=O)c2ccc(S(=O)(=O)N3CC(C)CC(C)C3)cc2)N(C)C)cc1 (centres undefined),-3.3%,-0.2%,-82.5*,-10.8,0.8%,-3.4
O=C(CCN1C(=O)/C(=C/c2ccccc2F)SC1=S)Nc1cccnc1,8.5%,0.0%,-34.0,-106.7*,-4.6%,-2.3
CCOc1ccc(CN2CCN(Cc3cc4ccccc4o3)CC2CCO)cc1 (centres undefined),12.3%,-3.5%,-47.6,-106.9*,-0.2%,-1.1
COCCNC(=O)C1CCN(S(=O)(=O)N2CCC3(CC2)OCCO3)CC1,4.0%,3.2%,-8.1,-200.3*,-0.2%,0.9
O=C(Nc1nc2ccccc2[nH]1)c1ccc(F)cc1,0.6%,3.5%,5.4,-97.3*,-0.3%,-3.4
CCN(CC)CCN1CNC(=S)NC1,x,x,-5.9,12.9,x,-34.3*
Cc1ccc(-n2cc(CNCCCn3cccn3)c(-c3cccc(C)c3)n2)cc1,-0.6%,0.7%,u,-81.3*,-6.0%,-1.2
COc1ccc(C(CNC(=O)c2cccc(S(=O)(=O)N3CCCc4ccccc43)c2)N(C)C)cc1 (centres undefined),1.6%,-3.0%,-18.3,-73.6*,x,-0.6
Cc1cccc(CN2C(=O)N/C(=C/c3ccc(C)s3)C2=O)c1,u,u,-5.9,2.8,0.8%,-7.1
Cc1c(C(=O)OCC(=O)N2CC(=O)Nc3ccccc32)oc2ccc(Br)cc12,0.5%,-0.2%,3.4,-7.2,-1.0%,-1.0
CCN1C(Nc2ccccc2)=NC[C@@H]1Cc1ccccc1,30.6%,-0.3%,-14.9,-109.0*,-2.0%,0.9
COc1ccc(CNC(=O)CN(C)Cc2ccc(SC)cc2)cc1,-3.4%,-0.6%,-9.1,-77.9*,1.1%,-7.6
SMILES,Rango dissoc inh,Rango-impB inh,hERG WT inh,KCNH2 3.1 inh,Mm-Cpn inhibitor,CCT chaperon mod
COc1cc(CC(=O)O)c(C(C)=O)cc1OC,-0.1%,-0.8%,-6.1,-7.8,-0.7%,-3.6
Cc1ccc(Nc2ncnc3sc(C)c(C)c23)cc1,-8.2%,6.4%,7.1,15.8,0.5%,-1.2
C[C@H]1CN([C@@H](C)CO)C(=O)CCCn2cc(nn2)CO[C@@H]1CN(C)C(=O)c1ccncc1,x,x,-2.1,-8.2,x,2.7
COc1ccc(CCNC(=O)C2CCN(S(=O)(=O)N3CCC4(CC3)OCCO4)CC2)cc1OC,4.6%,0.9%,-3.7,-3.3,0.9%,2.2
CCOC(=O)c1c2ccccc2[n+]([O-])n1CCO,2.2%,3.4%,5.5,18.1,-4.9%,1.5
CN1CCN(C(=O)CCN2C(=O)/C(=C/c3ccc(F)cc3)SC2=S)CC1,3.1%,6.1%,5.6,16.5,u,-3.9
COc1cc(OC)c(C(=O)CCC(=O)O)cc1OC,-15.7%,0.1%,-2.6,-21.7,-0.7%,-31.0*
O=C(CNC(=O)c1ccc(Cl)cc1Cl)OCc1nnc(-c2ccccc2)o1,-5.1%,0.8%,-30.2,0.6,3.2%,0.1
CCNc1c(NS(=O)(=O)c2ccc(OC)c(Cl)c2)c(=O)oc2ccccc12,0.5%,-2.3%,-4.9,-7.2,-0.9%,2.0
Cc1ccc(/C=C/C(=O)c2ccccc(=O)c2O)c(C)c1,8.2µM*,u,5.3,5.3,-0.4%,-3.1
CCOC(=O)C1(Cc2cccc(OC)c2)CCCN(Cc2cc(OC)c(O)c(OC)c2)C1 (centres undefined),-12.8%,-4.3%,-134.1*,-193.4*,-3.0%,-3.9
CC(C)OCCCNc1nc2c(cnn2C)c(=O)[nH]1,-4.4%,0.5%,5.0,4.3,x,-1.4
O=C1Cc2cc(S(=O)(=O)Nc3ccccc3Cl)cc3c2N1CCC3,21.0%,3.0%,8.8,-8.5,-2.5%,-1.1
COc1cccc(C(N)c2nc(-c3csc4ccccc34)cs2)c1 (centres undefined),x,x,x,x,x,0.5
Cc1[nH]c2ccc(C(=O)NCCN3CCOCC3)cc2c1C,0.3%,-0.8%,-0.6,-99.6*,4.5%,1.2
Cc1ccc(C(=O)Nc2ccccc2N2CCCCC2)cc1[N+](=O)[O-],12.7%,6.9%,-7.3,-83.0*,u,-1.1
CCOc1ccc(CN(C)CC(=O)NCc2ccc(F)cc2)cc1,6.9%,-0.1%,u,-103.2*,1.5%,-5.5
COc1ccc(NC(=O)CC2SC3=NCCN3C2=O)cc1 (centres undefined),18.7%,0.3%,-0.2,-1.8,-0.9%,-0.6
